Screening data deposited in PubChem by University of Kansas High Throughput Screening Laboratory.
mHTT CaM bind: mutant huntingtin-calmodulin interaction inhibitors – biochemical, AlphaScreen, primary screen | AlphaScreen His-mHTT/GST-CaM binding, luminescence | AID 1671202, 2021 | P42858 | inhibition, % at 15 µM | 3.6% of 190,000 active;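 further: 0% = both proteins with DMSO and 100% = one protein alone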
Pf apPOL inh: Pf-apPOL inhibitors, biochemical, fluorescence. Recombinant Pf-apPOL, molecular beacon fluorescence, 1.5 h. 0.25% of 210,000 active. inhibition, % at 10 µM
Active calls of the source: *; i = inactive; . = no result given. A selection: hits, their analogues and other compounds. The true share with any hit is near 3.6%. No stated cut-off is given here; in the data, active means inhibition above about 50%; inactive means the rest.

SMILES	mHTT CaM bind	Pf apPOL inh
CC(=O)c1ccc(N=Cc2cc(Br)cc(Cl)c2O)cc1	5	46
O=C(NCCc1c[nH]c2ccccc12)C(c1ccccc1)n1cccc1 (configuration not stated)	96*	2
CC(C)C(=O)N1CCc2c(c(C(=O)NCc3ccc(Cl)cc3)nn2C)C1	71*	-6
Cc1cc(Sc2nccn2C)c2ccccc2n1	2	-12
O=C(CSc1n[nH]c(-c2ccncc2)n1)c1ccc(F)cc1	9	1
COc1ccc(-c2cnc(-c3c(O)c(C)nc4ccccc34)o2)cc1	60*	-1
CSc1ccc(N2CC(c3nnc(NC(=O)c4c(F)cccc4F)o3)CC2=O)cc1 (configuration not stated)	38	-2
CN(C)c1ccc(/C=C2\SC(=O)N(CNc3ccc(I)cc3)C2=O)cc1	6	3
O=C(Nc1ccc(Oc2ccccc2)cc1)c1ccncc1	12	0
COc1ccc(CNS(=O)(=O)c2ccc3c(c2)CC(C)N3C(C)=O)cc1 (configuration not stated)	-3	-3
COc1cccc(NC(=O)C2CCc3sc(C(=O)N(C)C)cc3C2)c1 (configuration not stated)	-4	-5
Cc1cc(Cl)ccc1OCc1nc(-c2nonc2N)no1	0	-6
COc1ccccc1C1=NOC(C(=O)NC2CCCC2)C1 (configuration not stated)	-7	-6
O=C(Nc1ccc(F)c(Cl)c1)N1CCC2(CC1)Nc1cc(F)ccc1-n1cccc12	97*	2
O=C(c1ccc2c(c1)C1C=CCC1C(c1cccc([N+](=O)[O-])c1)N2)N1CCCCC1 (configuration not stated)	81*	-1
COc1ccc(C2Cn3nnc(C(=O)N4CCC(C(=O)NCC(C)C)CC4)c3CO2)cc1 (configuration not stated)	1	1
Cc1ccc(C2CC(c3ccccc3)n3ncnc3N2)cc1 (configuration not stated)	-6	-2
O=C(NC1CCCC1)C1CC(=O)N(CCc2c[nH]c3ccc(Cl)cc23)C1 (configuration not stated)	65*	1
CCOc1cc(OCC)cc(C(=O)Nc2ccccn2)c1	-9	0
CSc1nc2ccc(NC(=O)c3cccs3)cc2s1	-5	3
CCOC(=O)c1sc(NC(=O)c2noc3c2CCCC3)c(C(=O)OCC)c1C	-7	-3
CCN(CC)C(=O)c1c(NC(=O)c2ccccc2)sc2c1CCCC2	-2	1
CCCOc1ccc(C2C(=O)N(C3CCCCC3)CC(=O)N2Cc2cccs2)cc1OC (configuration not stated)	17	-8
COc1ccccc1C1CC(c2ccc(F)cc2)Nc2nc(N)nn21 (configuration not stated)	62*	-3
O=C(O)c1ncnc2nc[nH]c12	99*	.
SMILES	mHTT CaM bind	Pf apPOL inh
COc1ccc(Nc2ncc3c(n2)CCN(Cc2ccc4c(c2)OCCO4)C3)cc1	61*	-6
CC1(C)Cc2cccc(C(=O)N3CCN(C(c4ccccc4)c4ccccc4)CC3)c2O1	.	-4
COc1ccc(NC(=O)c2cnn3c2NC(c2cccs2)CC3C(F)(F)F)cc1OC (configuration not stated)	29	0
COc1ccc(OC(C)C(=O)NCCc2ccccc2)cc1 (configuration not stated)	-3	6
O=C(C=Cc1cccc([N+](=O)[O-])c1)c1ccc(O)cc1	12	9
COc1ccc(OC)c(NC(=O)c2c(NCc3cccc(OC)c3OC)sc3c2CCC3)c1	59*	-13
COc1ccc(CNC(=O)CCC(=O)N2CC3CCCN3c3ccccc32)c(OC)c1 (configuration not stated)	36	-4
O=C(c1ccc(Cl)cc1)N1N=C(c2ccc(Cl)cc2)CC1(O)C(F)(F)F (configuration not stated)	-2	-5
CCc1nc2nc(C)cc(N3CCN(c4ccc(C)cc4C)CC3)n2n1	63*	-8
N#CC(=Cc1ccc(C2=CCOc3ccccc32)s1)S(=O)(=O)c1ccccc1	.	6
O=C1Nc2cc(C(=O)N3CCN(c4cccc(Cl)c4)CC3)ccc2N2CCCCC12 (configuration not stated)	93*	2
O=C(O)c1ccc(N2N=C(/C=C/c3ccccc3)CC2c2ccccc2)cc1 (configuration not stated)	-26	1
COc1ccc(NC(=O)C2CC(=O)N(CCc3c[nH]c4ccc(Cl)cc34)C2)cc1 (configuration not stated)	87*	-5
O=C(CN1N=C(c2ccc(Cl)cc2)CCC1=O)NCCN1CCc2ccccc2C1	52*	-9
CCN(CC)c1ncc2c(n1)CCC(C(=O)NCCOC)C2 (configuration not stated)	-2	-2
O=C1NC(=O)C(=Cc2cccn2-c2ccc(Cl)cc2)C(=O)N1	66*	37
CCOC(=O)C(C#N)=CNc1nc2ccc(C)cc2s1	.	14
N/C(Cc1cccs1)=N\OC(=O)COc1ccccc1Cl	i	-12
COc1ccc(NC(=O)c2ccc(-c3ccc(Br)cc3)o2)cc1OC	40	-8
S=c1sc2c(N3CCc4ccccc43)ncnc2n1-c1ccccc1	-2	.
CCN(CC)c1ncnc2sc(C(=O)NCCc3ccc(OC)c(OC)c3)c(C)c12	18	-2
COc1cc(OC)cc(C2=NC3(CCCCC3)N(C(=O)c3ccc(OC)c(OC)c3)C2=S)c1	76*	0
Cc1ccc(C(=O)Nc2ccc(O)c(-c3nc4ccccc4o3)c2)cc1[N+](=O)[O-]	2	29
O=C(Nc1ccc(Br)cc1)OCCCN1CCC2(CCCCC2)C1=O	-5	-6
O=C(NCCCn1ccnc1)c1ccc(C(=O)NCCCn2ccnc2)cc1	0	0
SMILES	mHTT CaM bind	Pf apPOL inh
Cc1cccnc1NS(=O)(=O)c1cc(Cl)ccc1Cl	-3	2
Cc1ccc(-n2nc3c(c2NC(=O)c2ccccc2[N+](=O)[O-])CSC3)cc1	31	-2
COc1ccc(C(=O)N2CCC3(CC2)NC(=O)c2ccc(Cl)cc2N3)cc1OC	4	-2
CCc1ccc(C(=O)N2CCC3(C2)C(=O)Nc2ccccc23)cc1 (configuration not stated)	42	-5
COc1cccc(/C=C2/SC(=Nc3cc(C)cc(C)c3)NC2=O)c1O	52*	4
CCOc1ccccc1C1CC(c2ccccc2)Nc2ncnn21 (configuration not stated)	3	3
COc1ccc(C)cc1NC(=O)Cn1nc(C(=O)N2CCN(C)CC2)cc1C	-3	-9
Cn1cc2c3c(cccc31)CN(C(=O)NCc1ccccc1)CC2	24	-6
OC(CN1CCNCC1)Cn1c2ccccc2c2ccccc21 (configuration not stated)	1	3
